These results are taken from PubChem BioAssay AID2551 (National Center for Advancing Translational Sciences (NCATS), 2010).

The whole screen tested about 310,000 compounds, of which about 17,000 (5.5%) were called active. A call without a number means that no potency is given here. Another 11% or so got no clear call; they are omitted. The sample holds actives, similar compounds and a random draw of the others, so the mix is not that of the screen. Values without a mark were called inactive. Calls follow the shape of the dose curve; as a rule, active = well fitted inhibition curve with a large enough effect; inconclusive = small, poorly fitted or top-dose-only effect, or effect the other way; inactive = no such curve, though single readings can be large or run the other way.
Potency is read from the fitted curve at half-maximal effect.

For the experiment, the target named is Nuclear receptor ROR-gamma (Mus musculus) (UniProt P51450). Briefly: qHTS for inhibitors of ROR gamma transcriptional activity. Also: nearly all actives have a fitted effect of over 60% in size. Conditions: Drosophila S2 Gal4-RORgamma UAS-luciferase reporter, 20 h; series mostly up to 53.6 µM. The procedure, abridged: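 Read-out: Photinus luciferase luminescence; inhibitors lower reporter signal. Insect Schneider cells with Gal4-ROR gamma fusion under metallothionein promoter, UAS reporter; 700 uM final copper sulfate induction, 20 hr, ambient temperature.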
Sequence of Nuclear receptor ROR-gamma (Mus musculus) (P51450 whole entry, looked up, the tested form may be a part): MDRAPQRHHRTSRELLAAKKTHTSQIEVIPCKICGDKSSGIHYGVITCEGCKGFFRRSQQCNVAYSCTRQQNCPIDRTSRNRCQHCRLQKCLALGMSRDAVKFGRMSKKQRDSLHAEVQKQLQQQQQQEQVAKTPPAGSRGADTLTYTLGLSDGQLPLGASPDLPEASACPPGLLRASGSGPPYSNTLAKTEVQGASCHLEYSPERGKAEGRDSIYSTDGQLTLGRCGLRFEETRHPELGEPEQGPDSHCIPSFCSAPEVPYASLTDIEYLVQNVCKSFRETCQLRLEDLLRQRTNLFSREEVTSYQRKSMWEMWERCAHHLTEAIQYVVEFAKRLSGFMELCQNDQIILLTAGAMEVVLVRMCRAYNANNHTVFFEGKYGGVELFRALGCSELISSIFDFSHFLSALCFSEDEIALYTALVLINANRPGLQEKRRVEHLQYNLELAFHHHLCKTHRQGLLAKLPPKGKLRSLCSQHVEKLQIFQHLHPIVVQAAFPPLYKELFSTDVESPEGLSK
Take `Cc1ccccc1-n1nnc2c(=O)oc3ccccc3c21`: the Potency was 7.94 µM (active).

On to `NS(=O)(=O)c1ccc(CCNC(=S)Nc2ccc(S(N)(=O)=O)cc2)cc1`, for which the Potency entry is “inactive”.

Consider `COc1cc(/C=C2\SC(=O)NC2=O)ccc1OCc1ccc(Cl)nc1`, for which the Potency entry was “inactive”.

Take `CC1CCCCC1NC(=O)/C(C#N)=C/C=C/c1ccccc1[N+](=O)[O-]` (stereo not drawn): the Potency was 8.91 µM (active).

Turning to `CCOc1ccccc1NS(=O)(=O)c1c[nH]c(C(=O)OC)c1`, the Potency result was “inactive”.

Consider `Cc1cc(C)c(S(=O)(=O)Nc2c(C)n(C)n(-c3ccccc3)c2=O)cc1[N+](=O)[O-]`, for which the Potency result is “inactive”.

Regarding `CN(C)c1ccc(/C=C2\NC(=S)N(Cc3ccccc3)C2=O)cc1`, the Potency is 5.01 µM (active).

Turning to `CCC(C)(C)C1CCC(=NNC(=O)c2ccc(Br)o2)CC1` (stereo not drawn), the Potency is 11.2 µM (active).

As for `COc1ccc(C(=O)CSc2nnc(-c3ccco3)o2)cc1`, the Potency result is “inactive”.

Turning to `CN(C(=O)CN1C(=O)/C(=C/c2ccc(Cl)cc2)SC1=S)C1CCS(=O)(=O)C1` (stereo not drawn), the Potency result is “inactive”.

As to `O=c1c(-c2ccccc2Cl)c[nH]n1-c1ccccc1`, the Potency entry is “inactive”.

Turning to `CCC(=O)N1CCN(c2ccccc2NC(=O)COc2cccc(C)c2C)CC1`, the Potency result is “inactive”.

`Cc1cc(C)c2nc(NC(=O)C3CCCO3)sc2c1` (stereo not drawn): the Potency result is “inactive”.

`Cc1ccccc1C(=O)NC(=S)NC1CC1`: the Potency is 14.1 µM (active).

In the case of `COc1ccc(C(=O)NCc2nnc(SCC(=O)Nc3cccc(OC)c3)o2)cc1`, the Potency result was “inactive”.

Turning to `COc1ccc(CSc2nnnn2-c2ccc(C(=O)O)cc2)cc1`, the Potency result is “inactive”.

For `Cc1cc(=O)cc(C)n1-c1ccc(Cl)c(Cl)c1`, the Potency result was “inactive”.

Regarding `CCCCCOC(=O)NCCOC(=O)Nc1ccc(C(=O)OCC)cc1`, the Potency result is “inactive”.

Turning to `COc1cccc2c(N/N=C/c3ccco3)cc(C)nc12`, the Potency entry is “inactive”.

As for `Cc1cccc(NS(=O)(=O)c2cc(Cl)ccc2Cl)n1`, the Potency entry was “inactive”.

In the case of `CCOC(=O)c1c(-c2ccc(-c3ccccc3)cc2)csc1NC(=O)CCC(=O)O`, the Potency entry is “inactive”.

Regarding `Cc1ccsc1C(=O)N[C@@H](C)c1nnc2ccccn12`, the Potency result was “inactive”.

On to `COc1ccc(C2(O)C(=O)Nc3ccccc32)cc1` (stereo not drawn), for which the Potency result was “inactive”.

In the case of `CC1CC2=C(CC1/C=N/NC(N)=S)C(C)(C)CCC2` (stereo not drawn), the Potency is 1.41 µM (active).

Take `c1ccc(CN=C2Nc3ccccc3CS2)nc1`: the Potency was 11.2 µM (active).

In the case of `CCOc1cc(NC(=O)c2ccccc2C(=O)O)c(OCC)cc1NC(=O)c1ccccc1F`, the activity change, negative = inhibition was 19.6% [at 1.91 µM].

As to `COc1cccc(CNC(=O)C2CCCN(S(=O)(=O)N3CC(C)CC(C)C3)C2)c1` (stereo not drawn), the Potency entry is “inactive”.

Take `O=C(N/N=C/c1cccc(O)c1)c1cc2c(ccc3ccccc32)o1`: the Potency result was “inactive”.

Take `COc1ccc(CCNC(=O)CCc2cn(C)c3ccccc23)c(OC)c1`: the Potency entry is “inactive”.

`CCOc1cc(/C=C(/C#N)c2ccc(Cl)cc2)cc(Cl)c1OCC(=O)O`: the Potency is 0.891 µM (active).

As to `Cc1cccc(N=C2NC(=O)/C(=C/c3cn(C)c4ccccc34)S2)c1`, the Potency is 12.6 µM (active).

For the molecule `O=C1NCC(=O)N(Cc2ccccc2)/C1=C/c1ccccc1`, the Potency result is “inactive”.

`CCCc1nnc(NC(=O)CCC(=O)N2CCN(S(=O)(=O)c3ccc(OC)cc3)CC2)s1`: the Potency result was “inactive”.

In the case of `C[C@@H](NC(=O)[C@@H]1Cc2ccccc2CN1)C(=O)NC1CCCC1`, the Potency entry was “inactive”.

Regarding `CCOC(=O)c1ccccc1NS(=O)(=O)c1c(C)nc2sccn2c1=O`, the Potency entry is “inactive”.

Take `CC(C)NS(=O)(=O)c1ccc(OCC(=O)NC2CCCCCC2)cc1`: the Potency entry was “inactive”.

In the case of `O=C1CSC(=S)N1c1ccc(O)cc1`, the Potency was 12.6 µM (active).

`CCOc1ccc(N(CC(=O)NCCc2ccc(F)cc2)S(=O)(=O)c2ccccc2)cc1`: the Potency result is “inactive”.

For `CCc1nnc(NC(=O)c2ccc(S(=O)(=O)NC3CCCCC3)cc2)s1`, the Potency result was “inactive”.

As for `COc1ccccc1CNc1ccnc(-c2c(C)noc2C)n1`, the Potency entry is “inactive”.

Consider `COc1cccc(/C=C2\Sc3ccc(C(=O)NCC4CCCO4)cc3N(C)C2=O)c1` (stereo not drawn), for which the Potency entry is “inactive”.

On to `C=CCNC(=S)NNC(=O)c1cc(Cl)ccc1OC`, for which the Potency entry was “inactive”.

On to `O=C(Cc1c[nH]c2ccccc12)N/N=C/c1cccc(F)c1`, for which the Potency entry is “inactive”.

On to `Cc1cc(S(=O)(=O)Nc2ccc(C(=O)NCC(c3ccco3)N3CCCC3)cc2)ccc1F` (stereo not drawn), for which the Potency result is “inactive”.

Regarding `CC(=O)Nc1ccc(NC(=O)CCCNC(=O)c2ccc(Cl)cc2)cc1`, the Potency entry was “inactive”.

Regarding `CCOC(=O)C1=C(c2ccccc2)NC(=S)NC1c1ccc(Cl)cc1` (stereo not drawn), the Potency is 7.94 µM (active).

With `CC1CN(C(=O)CCC(=O)NC2CCN(Cc3ccccc3)CC2)c2ccccc2O1` (stereo not drawn), the Potency result is “inactive”.

Take `Cc1cccnc1CCNC(=O)C1CCC(=O)N(Cc2cccc(F)c2)C1` (stereo not drawn): the Potency entry is “inactive”.

As for `CC1CCN(C(=O)CCc2nnc3ccc(NCc4ccco4)nn23)CC1`, the Potency result is “inactive”.

In the case of `O=C(N/N=C/c1ccc(OCc2ccccc2)cc1)c1ccc(O)cc1`, the Potency is 8.91 µM (active).

For the molecule `CC(=O)Nc1cccc(NC(=O)c2c(-c3ccccc3)noc2C)c1`, the Potency entry is “inactive”.

For `Cc1ccc(N(C(=O)c2snc(C(N)=O)c2N)C(C(=O)NCC2CCCO2)c2c[nH]c3ccccc23)cc1` (stereo not drawn), the Potency entry was “inactive”.

Turning to `COc1cccc(C2CC(c3cccs3)=NN2C(=O)CSC2=NCCS2)c1OC` (stereo not drawn), the Potency result is “inactive”.

For `Cc1ccc(Oc2ccc3c(c2)C(=O)N(c2cccc4cccnc24)C3=O)cc1`, the Potency entry was “inactive”.

As for `O=C(O)c1ccc(/C=N/Nc2nc(N3CCCCC3)nc(N3CCCCC3)n2)cc1`, the Potency result was “inactive”.

With `CCN1CCN(C(=O)C2CCCN(S(=O)(=O)c3ccc(OC)c(OC)c3)C2)CC1` (stereo not drawn), the Potency entry is “inactive”.

Take `Cc1csc(NC(=S)Nc2cccc(Cl)c2)n1`: the Potency is 0.708 µM (active).

On to `CCCCC1S/C(=N/N=C/c2cccs2)NC1=O` (stereo not drawn), for which the Potency was 0.112 µM (active).

Take `COc1ccc(CNC(=O)C2CCN(C(=O)c3ccccc3)CC2)cc1`: the Potency entry was “inactive”.

Consider `COCn1c(C(O)c2ccccc2)cc2ccccc21` (stereo not drawn), for which the Potency entry is “inactive”.

Turning to `Cc1ccc(NC(=O)c2oc(=O)c3ccccc3c2-c2ccccc2)c(C)c1`, the Potency entry was “inactive”.

Turning to `O=C(c1ccc(Br)o1)N1CCN(CCOc2ccccc2)CC1`, the Potency entry is “inactive”.

For `CCOc1cccc(/C=N/NC(=S)NCCN2CCOCC2)c1O`, the Potency is 1.41 µM (active).

As for `Cc1cc(NC(=O)CCN2CCN(Cc3ccccc3)CC2)ccc1Br`, the Potency entry is “inactive”.

On to `O=C(CNC(=O)C1COc2ccccc2O1)N/N=C/c1cc(Br)c(O)c(Br)c1` (stereo not drawn), for which the Potency entry was “inactive”.

On to `CC(C)c1nnc(NC(=O)COC(=O)/C=C/c2ccc([N+](=O)[O-])cc2)s1`, for which the Potency result is “inactive”.

`Cc1ccc(NC(=O)C2CC2c2ccccc2)cc1` (stereo not drawn): the Potency entry was “inactive”.

On to `O=C(NCCCn1ccnc1)C1CCCN(S(=O)(=O)c2cc(Cl)ccc2Cl)C1` (stereo not drawn), for which the Potency entry was “inactive”.
